The supplement of paper PMC10382584, “Macrocyclization of linear molecules by deep learning to facilitate macrocyclic drug candidates discovery” (Nature Communications, 2023)

compound: Cc1cnc(Nc2ccc(OCCN3CCCC3)cc2)nc1Nc1cccc(S(=O)(=O)NC(C)(C)C)c1 [Fedratinib]; assay: percent of DMSO control binding (KINOMEscan); higher = weaker binding / less inhibition; extreme values may be limits of the assay; settings: concentration: 100 nM

Sequence of UniProt O00329 (O00329 whole entry): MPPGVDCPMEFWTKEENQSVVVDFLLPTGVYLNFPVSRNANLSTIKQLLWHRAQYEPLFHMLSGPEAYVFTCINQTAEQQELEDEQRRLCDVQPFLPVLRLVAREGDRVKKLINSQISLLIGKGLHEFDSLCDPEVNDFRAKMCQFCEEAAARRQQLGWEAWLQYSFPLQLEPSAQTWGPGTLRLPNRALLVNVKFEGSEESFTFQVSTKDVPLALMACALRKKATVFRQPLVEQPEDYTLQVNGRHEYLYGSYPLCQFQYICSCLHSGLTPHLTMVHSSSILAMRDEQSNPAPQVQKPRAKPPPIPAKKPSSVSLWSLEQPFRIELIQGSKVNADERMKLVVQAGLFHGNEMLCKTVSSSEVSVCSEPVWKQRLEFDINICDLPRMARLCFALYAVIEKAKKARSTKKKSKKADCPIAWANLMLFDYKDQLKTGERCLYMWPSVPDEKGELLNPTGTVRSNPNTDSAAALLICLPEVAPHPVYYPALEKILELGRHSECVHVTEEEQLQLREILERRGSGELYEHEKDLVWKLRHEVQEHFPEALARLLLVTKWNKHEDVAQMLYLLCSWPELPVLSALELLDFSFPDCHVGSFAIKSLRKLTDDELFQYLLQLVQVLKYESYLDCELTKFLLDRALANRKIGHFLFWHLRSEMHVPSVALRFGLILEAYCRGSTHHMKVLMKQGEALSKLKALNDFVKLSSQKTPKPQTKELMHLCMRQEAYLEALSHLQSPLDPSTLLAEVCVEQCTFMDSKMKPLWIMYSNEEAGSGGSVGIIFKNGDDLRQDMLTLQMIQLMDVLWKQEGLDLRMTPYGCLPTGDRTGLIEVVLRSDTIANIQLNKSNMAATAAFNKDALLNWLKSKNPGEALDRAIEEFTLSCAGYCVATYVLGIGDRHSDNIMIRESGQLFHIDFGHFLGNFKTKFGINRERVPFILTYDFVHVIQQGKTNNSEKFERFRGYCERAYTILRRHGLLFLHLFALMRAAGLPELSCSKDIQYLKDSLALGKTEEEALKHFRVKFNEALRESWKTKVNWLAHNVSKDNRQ
Sequence of UniProt P35916 (P35916 whole entry): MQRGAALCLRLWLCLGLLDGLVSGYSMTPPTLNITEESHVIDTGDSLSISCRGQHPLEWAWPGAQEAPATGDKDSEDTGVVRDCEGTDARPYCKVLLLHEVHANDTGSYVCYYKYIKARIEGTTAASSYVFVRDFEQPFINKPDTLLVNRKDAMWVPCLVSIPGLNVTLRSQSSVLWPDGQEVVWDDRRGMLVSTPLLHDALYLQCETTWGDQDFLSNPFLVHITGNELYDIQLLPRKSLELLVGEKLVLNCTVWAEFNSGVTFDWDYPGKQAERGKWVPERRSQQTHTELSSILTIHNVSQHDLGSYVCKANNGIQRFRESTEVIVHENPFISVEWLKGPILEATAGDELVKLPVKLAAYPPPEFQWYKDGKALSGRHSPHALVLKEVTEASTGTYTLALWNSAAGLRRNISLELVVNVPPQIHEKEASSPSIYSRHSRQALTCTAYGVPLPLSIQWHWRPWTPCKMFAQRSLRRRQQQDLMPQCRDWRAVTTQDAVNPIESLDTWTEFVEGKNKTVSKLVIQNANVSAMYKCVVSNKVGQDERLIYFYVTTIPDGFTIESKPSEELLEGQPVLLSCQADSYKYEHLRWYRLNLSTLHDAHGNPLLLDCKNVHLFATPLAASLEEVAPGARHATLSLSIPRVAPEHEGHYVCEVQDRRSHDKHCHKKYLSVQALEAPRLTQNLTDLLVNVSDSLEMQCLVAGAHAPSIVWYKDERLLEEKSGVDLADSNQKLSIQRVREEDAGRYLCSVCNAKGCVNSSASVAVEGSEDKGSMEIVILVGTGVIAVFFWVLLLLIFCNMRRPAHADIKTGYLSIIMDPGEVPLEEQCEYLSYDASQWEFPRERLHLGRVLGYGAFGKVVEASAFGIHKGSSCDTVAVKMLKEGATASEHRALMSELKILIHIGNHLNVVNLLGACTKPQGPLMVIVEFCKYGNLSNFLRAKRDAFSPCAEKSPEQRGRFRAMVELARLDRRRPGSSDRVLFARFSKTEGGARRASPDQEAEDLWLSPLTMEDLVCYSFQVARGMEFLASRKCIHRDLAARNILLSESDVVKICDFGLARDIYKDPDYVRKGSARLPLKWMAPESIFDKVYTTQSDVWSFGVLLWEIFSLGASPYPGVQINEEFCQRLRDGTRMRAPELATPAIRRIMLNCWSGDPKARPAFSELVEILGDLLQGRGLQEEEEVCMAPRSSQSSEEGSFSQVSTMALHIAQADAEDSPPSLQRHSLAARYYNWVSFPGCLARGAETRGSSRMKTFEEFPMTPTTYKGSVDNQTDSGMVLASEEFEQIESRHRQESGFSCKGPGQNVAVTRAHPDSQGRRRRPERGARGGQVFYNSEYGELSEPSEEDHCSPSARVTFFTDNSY
Sequence of UniProt Q9UM73 (Q9UM73 whole entry C1156Y, looked up): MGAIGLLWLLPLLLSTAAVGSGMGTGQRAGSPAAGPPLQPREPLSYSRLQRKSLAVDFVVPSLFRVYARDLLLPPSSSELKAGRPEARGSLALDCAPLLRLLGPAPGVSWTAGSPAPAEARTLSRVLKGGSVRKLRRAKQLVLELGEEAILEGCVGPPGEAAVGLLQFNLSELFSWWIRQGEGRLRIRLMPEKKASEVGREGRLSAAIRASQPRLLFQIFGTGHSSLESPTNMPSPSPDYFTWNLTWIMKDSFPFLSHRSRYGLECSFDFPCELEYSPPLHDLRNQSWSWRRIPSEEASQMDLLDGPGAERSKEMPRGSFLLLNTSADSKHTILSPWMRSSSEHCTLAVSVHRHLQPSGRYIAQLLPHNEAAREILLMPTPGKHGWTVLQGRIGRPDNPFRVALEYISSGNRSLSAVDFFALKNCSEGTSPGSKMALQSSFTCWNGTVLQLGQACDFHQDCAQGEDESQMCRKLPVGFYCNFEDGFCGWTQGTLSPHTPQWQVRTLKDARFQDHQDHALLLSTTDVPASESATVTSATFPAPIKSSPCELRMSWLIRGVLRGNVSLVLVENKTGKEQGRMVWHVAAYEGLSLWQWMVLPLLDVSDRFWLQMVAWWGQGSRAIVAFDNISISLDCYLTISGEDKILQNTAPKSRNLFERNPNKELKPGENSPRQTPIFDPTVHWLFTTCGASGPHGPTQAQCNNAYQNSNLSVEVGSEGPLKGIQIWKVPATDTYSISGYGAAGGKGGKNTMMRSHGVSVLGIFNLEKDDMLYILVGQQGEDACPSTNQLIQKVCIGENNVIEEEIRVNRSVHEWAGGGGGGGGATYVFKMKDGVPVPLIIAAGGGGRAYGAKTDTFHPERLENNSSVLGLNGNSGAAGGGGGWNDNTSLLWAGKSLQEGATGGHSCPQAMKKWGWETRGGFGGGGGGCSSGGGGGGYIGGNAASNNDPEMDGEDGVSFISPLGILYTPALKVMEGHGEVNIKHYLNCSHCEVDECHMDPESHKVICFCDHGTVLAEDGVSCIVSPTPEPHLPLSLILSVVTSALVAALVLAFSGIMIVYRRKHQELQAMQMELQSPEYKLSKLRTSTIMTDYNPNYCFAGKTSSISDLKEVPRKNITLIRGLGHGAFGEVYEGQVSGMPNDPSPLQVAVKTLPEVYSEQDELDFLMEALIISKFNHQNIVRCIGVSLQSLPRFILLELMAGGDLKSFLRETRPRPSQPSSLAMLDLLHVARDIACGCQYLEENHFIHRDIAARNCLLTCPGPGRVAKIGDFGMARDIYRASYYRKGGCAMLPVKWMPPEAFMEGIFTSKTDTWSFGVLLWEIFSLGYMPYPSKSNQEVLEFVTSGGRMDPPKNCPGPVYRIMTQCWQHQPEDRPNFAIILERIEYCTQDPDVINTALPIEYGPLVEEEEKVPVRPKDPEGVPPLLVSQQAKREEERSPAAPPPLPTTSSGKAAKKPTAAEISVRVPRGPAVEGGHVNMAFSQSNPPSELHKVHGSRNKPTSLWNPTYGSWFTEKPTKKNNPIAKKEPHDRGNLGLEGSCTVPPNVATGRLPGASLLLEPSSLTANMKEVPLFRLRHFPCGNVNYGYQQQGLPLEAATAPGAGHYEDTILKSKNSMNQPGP
Sequence of UniProt Q9P286 (Q9P286 whole entry, looked up): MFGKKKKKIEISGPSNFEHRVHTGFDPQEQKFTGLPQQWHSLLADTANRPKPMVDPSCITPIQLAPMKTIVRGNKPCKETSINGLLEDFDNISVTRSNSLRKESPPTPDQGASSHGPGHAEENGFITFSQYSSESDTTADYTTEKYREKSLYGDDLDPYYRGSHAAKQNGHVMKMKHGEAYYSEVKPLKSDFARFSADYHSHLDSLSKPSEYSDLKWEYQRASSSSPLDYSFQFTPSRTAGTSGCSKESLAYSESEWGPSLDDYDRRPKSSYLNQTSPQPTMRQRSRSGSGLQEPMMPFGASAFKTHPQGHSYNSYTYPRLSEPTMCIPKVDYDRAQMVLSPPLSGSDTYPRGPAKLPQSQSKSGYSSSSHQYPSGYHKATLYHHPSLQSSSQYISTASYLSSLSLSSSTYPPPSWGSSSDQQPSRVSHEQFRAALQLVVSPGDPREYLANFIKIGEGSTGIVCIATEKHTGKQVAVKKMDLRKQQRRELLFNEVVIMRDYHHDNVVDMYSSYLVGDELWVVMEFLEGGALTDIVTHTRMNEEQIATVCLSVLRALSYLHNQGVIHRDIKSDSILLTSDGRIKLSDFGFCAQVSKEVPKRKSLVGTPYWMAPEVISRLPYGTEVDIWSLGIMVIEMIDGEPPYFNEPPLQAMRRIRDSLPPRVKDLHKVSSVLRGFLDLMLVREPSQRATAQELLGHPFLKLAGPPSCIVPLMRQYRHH

Row | Target | percent of DMSO control binding
1 | BIKE (UniProt Q9NSY1) | 7.4%
2 | CDC2L5 (UniProt Q14004) | 78%
3 | RSK1(Kin.Dom.2-C-terminal) (UniProt Q15418) | 93%
4 | DYRK1B (UniProt Q9Y463) | 97%
5 | BRK (UniProt Q13882) | 87%
6 | RPS6KA5(Kin.Dom.1-N-terminal) (UniProt O75582) | 100%
7 | EGFR(G719S) (UniProt P00533) | 99%
8 | RAF1 (UniProt P04049) | 85%
9 | MEK1 (UniProt Q02750) | 62%
10 | TAOK3 (UniProt Q9H2K8) | 60%
11 | LKB1 (UniProt Q15831) | 40%
12 | FLT4 (UniProt P35916) | 100%
13 | PFTAIRE2 (UniProt Q96Q40) | 100%
14 | IKK-epsilon (UniProt Q14164) | 57%
15 | ERK3 (UniProt Q16659) | 100%
16 | RPS6KA4(Kin.Dom.2-C-terminal) (UniProt O75676) | 39%
17 | WNK1 (UniProt Q9H4A3) | 100%
18 | HIPK2 (UniProt Q9H2X6) | 79%
19 | SGK3 (UniProt Q96BR1) | 91%

Row | Target | percent of DMSO control binding
20 | LATS2 (UniProt Q9NRM7) | 89%
21 | EGFR(S752-I759del) (UniProt P00533) | 88%
22 | FGFR4 (UniProt P22455) | 100%
23 | MAP3K3 (UniProt Q99759) | 78%
24 | RPS6KA5(Kin.Dom.2-C-terminal) (UniProt O75582) | 97%
25 | EGFR(E746-A750del) (UniProt P00533) | 99%
26 | INSRR (UniProt P14616) | 100%
27 | PRKCH | 100%
28 | PRKD3 (UniProt O94806) | 100%
29 | BMPR2 (UniProt Q13873) | 68%
30 | PIK3CD (UniProt O00329) | 75%
31 | STK36 (UniProt Q9NRP7) | 100%
32 | PAK7 (UniProt Q9P286) | 100%
33 | FLT1 (UniProt P17948) | 100%
34 | PRKCQ (UniProt Q04759) | 100%
35 | ALK(C1156Y) (UniProt Q9UM73) | 57%
36 | EGFR(T790M) (UniProt P00533) | 100%
37 | FGFR3(G697C) (UniProt P22607) | 78%
